Laboratory results published in PubChem BioAssay AID1117319 (Southern Research Institute, 2015).
“And” between values parts separate entries of the source, which are not always exact repeats. Equal values may be shown once. About 1,500 (0.58%) of roughly 260,000 compounds were called active. About 5% were inconclusive and are not listed.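 Rule for the calls: active = inhibition above a set limit at one or more doses, reproduced on every date tested; inconclusive = results disagree between test dates, or hit never tested in dose response; inactive = the rest.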 The list is a sample of the results. Entries with a potency or affinity are not part of this list.

Biological target: Virion infectivity factor (Human immunodeficiency virus type 1 group M subtype B (isolate BH10)) + Virion infectivity factor (Human immunodeficiency virus type 1 group M subtype B (isolate BRU/LAI)) + Virion infectivity factor (Human immunodeficiency virus type 1 group M subtype B (isolate PCV12)) + Virion infectivity factor (Human immunodeficiency virus type 1 group M subtype B (isolate HXB2)) + DNA dC->dU-editing enzyme APOBEC-3G (Homo sapiens) (UniProt P69720+P69721+P69722+P69723+Q9HC16)
Experiment: inhibitors of Vif binding to APOBEC3G peptide, primary screen, biochemical, TR-FRET, GST-Vif 1-94, biotin-A3G peptide, dose response retest (AID 1117319);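 note: Vif residues 1-94 fused to GST binding biotinylated APOBEC3G peptide 110-148; 0% = full assay without inhibitor and 100% = GST in place of GST-Vif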
Conditions: hits give high values

inhibition, inactive:
Nc1ncnc2c1CN(Cc1ccccc1)CC2 -5.85%, CC1(C)CC(=O)C2=C(C1)OC(N)=C(C#N)C2c1ccccc1 (centres undefined) 3.85%, N#CC1(Nc2ccc([N+](=O)[O-])cc2)CCCC1 10.3%, CCOC(=O)C1=C(COC(=O)/C=C/c2ccc(C)o2)NC(=O)NC1C (centres undefined) -5.28%, CCOC(=O)C1=C(COC(=O)/C=C/c2ccc(Cl)cc2)NC(=O)NC1C (centres undefined) 2.25%, O=C(O)/C=C/c1ccccc1Oc1ccccc1 -6.82%, Cc1ccc(N=C2NC(=O)/C(=C/c3cccn3C)S2)cc1C -3.5%, COc1ccc(CCNc2cc(C)nc3c(-c4ccccc4OC)cnn23)cc1OC 3.45%, CC(C)(CO)CN1CCC(n2nccc2NC(=O)C2CCCC2)CC1 -9.4%, COc1ccc2c(c1)C(C)=CC(C)(C)N2C(=O)Nc1ccccc1 1.41%, CCNC(=O)N1c2ccc(OC)cc2C(C)=CC1(C)C 18.1%, COc1cccc(C(C#N)N2CCOCC2)c1 (centres undefined) -0.56%, C/C(=N\NC(=O)CCc1ccc(S(=O)(=O)N2CCOCC2)cc1)c1ccc(OC(F)F)cc1 18.9%, CC(NC(=O)c1ccc(Cn2cc([N+](=O)[O-])cn2)cc1)c1ccccc1 (centres undefined) -7.96%, O=C1C(Cl)=C(N2CCOCC2)C(=O)N1c1ccc(Br)cc1 12.4%, O=C1C(Cl)=C(N2CCCCCC2)C(=O)N1c1ccccc1 4.82%, CCOc1ccccc1C(=O)NC(C(=O)OCC(=O)NNC(=O)c1cccs1)C(C)C (centres undefined) -2.67%, Cc1cc(NN)nc2ccc(Cl)cc12 21%, O=C(Cc1csc(Nc2nc(=S)[nH]c3ccccc23)n1)NCc1ccc(Cl)cc1 3.88%, Cc1cc(SCc2ccc(C(F)(F)F)cc2)nc(=O)[nH]1 4.23%, Cc1cccc(-c2cc3nc4c(c(NCc5ccco5)n3n2)CCCC4)c1 3.78%, Clc1cccc(-c2cc3nc4c(c(NCc5ccco5)n3n2)CCCC4)c1 -4.82%, c1coc(-c2nnc(SCc3cn4ccccc4n3)o2)c1 2.16%, Brc1ccc(CSc2nnc(-c3ccco3)o2)cc1 -2.39%, COc1ccc(-c2c(C)n([O-])c(C)c(-c3ccccc3)[n+]2=O)cc1OC -6.67%, Cc1cccc(OCc2nnc(SCC(=O)Nc3ccc(C)c(Cl)c3)o2)c1 -12%, Cc1cc(C)cc(NC(=O)CN(C)CC(=O)N(CC(C)C)c2c(N)n(CC(C)C)c(=O)[nH]c2=O)c1 1.78%, COc1cc(-c2ccc(NC(C)=O)c(OC)c2)ccc1NC(C)=O 1.06%, O=C(O)c1ccccc1Nc1ccccc1C(=O)O 5.44%, CCOc1cc(-n2nc(C)c(C#N)c2N)nc(SC)n1 -1.98%, COc1cccc(/C=C2\CCCCC2=O)c1 8.63%, CC(NC(=O)C12CC3CC(C1)CC(n1cncn1)(C3)C2)C12CC3CC(CC(C3)C1)C2 (centres undefined) -7.08%, O=C(COC(=O)CCC(=O)N1CCOCC1)Nc1ccc(Br)cc1Br 3.75%, O=C(C1CCCN1S(=O)(=O)c1ccc(Cl)cc1)N1CCCCC1 (centres undefined) -2.58%, CN1CCN(c2ccc(C(=O)c3ccc(F)cc3)cc2)CC1 -7.54%, Nc1ccc(N2CCN(c3ccc(Cl)c(Cl)c3)CC2)cc1 22.2%, O=Cc1ccc(N2CCCCC2)cc1 -6%, O=C(O)c1ccc(N2CCCCC2)cc1 8.04%, CCn1c(SCC(=O)NC2CC2)nnc1-c1ccccc1 -1.91%, COc1ccc(CNC(=O)c2ccccc2NS(C)(=O)=O)cc1 1.78%, C=C(C)CNC(=S)NNC(=O)c1ccncc1 -3.17%, Cc1cc(C)c(S(=O)(=O)NCCc2ccncc2)c(C)c1 -0.3%, CC(NC(N)=O)C(=O)Nc1ccc(Cl)c(S(=O)(=O)Nc2ccc(Br)cc2)c1 (centres undefined) 10.3%, CCOc1ccc(S(=O)(=O)n2ccc(C)n2)cc1 -9.61%, CCOc1ccc(NCCC#N)cc1 -2.11%, CCOc1ccc(NC(=O)NC2CCOC(C)(C)C2)cc1 (centres undefined) 22%, Cc1ccc(C)c(NC(=O)CSc2nc3c(c(=O)n2C)SC(C)C3)c1 (centres undefined) 8.15%, Cc1cc(C)c(NC(=O)CSc2nc3c(c(=O)n2C)SC(C)C3)c(C)c1 (centres undefined) 3.57%, CCC(C)N(NC(C)=O)c1nc(Cl)nc(NC(C)(C)C)n1 (centres undefined) 7.21%, COc1ccc(/C=N/NC(=O)CN(C2=NS(=O)(=O)c3ccccc32)c2ccccc2)cc1 22.5%, CCOC(=O)C1(Cc2cccc(OC)c2)CCN(Cc2ccc(C)s2)CC1 11.4%, Cc1ccc(O)c(Cc2cc(C)cc(Cc3cc(C)ccc3O)c2O)c1 -3.64%, Cc1cc(C(C)(C)C)c(O)c(C(C)(C)C)c1 17.9%, COc1ccc(OC)c(-c2[nH]nc3c2C(c2ccco2)C(C#N)=C(N)O3)c1 (centres undefined) 17.4%, CC(=O)Nc1ccc(S(=O)(=O)Nc2nc3ccc([N+](=O)[O-])cc3s2)cc1 0.77%, O=C(NC1CC1)c1cc(-c2ccccn2)nc2ccccc12 -3.96%, O=C(Nc1cccc(S(=O)(=O)NC2=NCCC2)c1)c1cc(-c2ccco2)nc2ccccc12 -0.28%, O=C(Nc1cccc(S(=O)(=O)NC2=NCCC2)c1)c1cc(-c2ccccn2)nc2ccccc12 -2.06%, COc1ccc(-c2cc(C(=O)NCC3CCCO3)c3ccccc3n2)cc1 (centres undefined) -7.4%, O=C(NNC(=O)c1cc(-c2ccco2)nc2ccccc12)c1ccccc1 14%, O=C(NCC1CCCO1)c1cc(-c2ccncc2)nc2ccccc12 (centres undefined) -2.45%, CN(CCc1ccccn1)S(=O)(=O)c1ccc(F)cc1 1.96%, Cc1cc2c(Nc3ccc(O)cc3)ncnc2s1 -0.33%, N#CC(C#N)=C1NC2(CCCC2)Cc2ccccc21 1.13%, Cc1ccc(Nc2nc(N)nc(CN3CCN(Cc4ccc5c(c4)OCO5)CC3)n2)cc1C 3.16%, CC(C)(O)C#Cc1ccc(C(=O)NCc2ccccc2)s1 6.16%, Cc1cccc(Oc2nc(-c3cccc([N+](=O)[O-])c3)nc3ccccc23)c1C -5.88%, Cc1ccc(NC2=NC(c3ccc(F)cc3)n3c(nc(C)cc3=O)N2)cc1 (centres undefined) 5.66%, CC(C)(C)OC(=O)NCCCC[C@H](NC(=O)c1nc[nH]c1C(=O)N[C@@H](CCCCNC(=O)OC(C)(C)C)C(=O)OC(C)(C)C)C(=O)OC(C)(C)C -5.41%, CC(=O)N1CCN(C(=O)CCC(=O)O)CC1 -4.74%, Cc1ccc(C)c(N(CC(=O)NCCSCc2ccco2)S(C)(=O)=O)c1 12%, COc1ccc(N(CC(=O)NCCSCc2ccco2)S(=O)(=O)c2ccc(C)cc2)cc1 -1.79%, Cc1ccccc1N(CC(=O)NCCSCc1ccco1)S(C)(=O)=O 3.05%, Cc1ccc(N(CC(=O)NCCSCc2ccco2)S(=O)(=O)c2ccc(C)cc2)cc1 -4.1%, O=C(CSc1nc2[nH]ncc2c(=O)[nH]1)Nc1cc(C(F)(F)F)ccc1Cl 3.21%, COc1ccc(CCNC(=O)CCSc2nc(-c3ccco3)cc(C(F)(F)F)n2)cc1 2.48%, CNC(=O)OCc1nc(SSC(C)(C)C)n(C)c1COC(=O)NC -4.09%, O=C(c1c(Cl)cccc1Cl)N1CCN(c2ccccn2)CC1 3.31%, CCC(c1nnnn1Cc1ccccc1)N(Cc1ccco1)Cc1cc2cc(OC)ccc2[nH]c1=O (centres undefined) 6.8% and 6.79%, CCOc1ccc2[nH]c(=O)c(CN(Cc3ccco3)C(CC)c3nnnn3Cc3ccccc3)cc2c1 (centres undefined) 4.17% and 12.4%, CCOC(=O)c1cc(NC(=O)CNCC(c2ccccc2)N(C)C)cc(C(=O)OCC)c1 (centres undefined) -3.03%, O=C1NC(Cc2ccccc2)c2nc3ccccc3c(=O)n2-c2cc3ccccc3cc21 (centres undefined) 0.54%, Cc1ccc(NC(=O)CCC(=O)Nc2ccc(C)cc2)cc1 2.94%, Cc1c(Cl)cccc1NC(=O)CCCCCN1C(=O)CCC1=O -0.64%, CC1NC(=O)NC1CCCCCC(=O)NCCc1ccccc1 (centres undefined) 31.4%, Cc1c(F)cccc1NC(=O)CSCC(=O)Nc1ccccc1 4.77%, CC1NC(=O)NC1CCCCCC(=O)Nc1ccc(F)c(Cl)c1 (centres undefined) -8.82%, CCc1cccc(NC(=O)CCSCCC(=O)Nc2cccc(CC)c2)c1 -3.74%, COC(=O)c1cccc(NC(=O)CSCc2ccccc2)c1 6.61%, O=C(Nc1ccsc1C(=O)N1CCCC1)c1ccccc1 -3.04%, CCOc1cccc(C2C(C#N)=C(N)Oc3cc(C)n(Cc4ccccn4)c(=O)c32)c1OCC (centres undefined) 14.3%, CCOC(=O)c1nn(-c2ccc(C)cc2)c(=O)cc1OCC(=O)Nc1cccc(C)c1 -4.53%, COC(=O)c1c(NC(=O)c2ccco2)sc2c1CC(C)(C)NC2(C)C -5.88%, CN(c1ccccc1)P(=O)(N(C)c1ccccc1)N(C)c1ccccc1 -2.89%
